Where a name gives a salt, the structure may show the parent alone.
Tests used:
Experiment in all cases: thermal shift delta Tm vs DMSO control; higher = stronger stabilization (binding)
Conditions in all cases: 12.5 µM; protein concentration 2 µM
[1] = system: LOC_OS04G57630-cb004
How it was run: (§1)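 The melting temperature shift given here is a triplicate mean, measured against protein that received only DMSO. Melting temperatures came from Boltzmann fits of differential scanning fluorimetry data on E. coli-expressed, purified rice kinase domain constructs. Each 19.5 μl well contained 2 μM kinase, 100 mM potassium phosphate pH 7.5, 150 mM NaCl, 10% glycerol, 5 × SYPRO Orange and compound in DMSO. Plates were scanned from 25°C to 95°C at 0.05°C/s.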

[2] = system: LOC_OS05G07850-cb002
How it was run: as §1

[3] = system: LOC_OS05G16824-cb004
How it was run: as §1

[4] = system: LOC_OS05G28520-cb001
How it was run: as §1

[5] = system: LOC_OS05G30820-cb001
How it was run: as §1

[6] = system: LOC_OS05G43570-cb004
How it was run: as §1

[7] = system: LOC_OS06G16330-cb003
Chain of LOC_OS06G16330-cb003 (as listed by the source): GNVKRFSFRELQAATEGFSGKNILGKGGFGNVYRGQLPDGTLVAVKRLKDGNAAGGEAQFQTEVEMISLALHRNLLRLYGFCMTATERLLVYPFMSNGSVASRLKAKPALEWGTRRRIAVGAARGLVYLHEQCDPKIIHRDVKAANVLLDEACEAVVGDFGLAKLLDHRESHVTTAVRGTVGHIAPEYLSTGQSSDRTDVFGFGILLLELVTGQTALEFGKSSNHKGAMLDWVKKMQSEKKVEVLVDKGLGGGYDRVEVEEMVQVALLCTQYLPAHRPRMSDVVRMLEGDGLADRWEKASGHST
How it was run: as §1

[8] = system: T1, LOC_OS06G22820-cb001
T1 sequence (whole entry): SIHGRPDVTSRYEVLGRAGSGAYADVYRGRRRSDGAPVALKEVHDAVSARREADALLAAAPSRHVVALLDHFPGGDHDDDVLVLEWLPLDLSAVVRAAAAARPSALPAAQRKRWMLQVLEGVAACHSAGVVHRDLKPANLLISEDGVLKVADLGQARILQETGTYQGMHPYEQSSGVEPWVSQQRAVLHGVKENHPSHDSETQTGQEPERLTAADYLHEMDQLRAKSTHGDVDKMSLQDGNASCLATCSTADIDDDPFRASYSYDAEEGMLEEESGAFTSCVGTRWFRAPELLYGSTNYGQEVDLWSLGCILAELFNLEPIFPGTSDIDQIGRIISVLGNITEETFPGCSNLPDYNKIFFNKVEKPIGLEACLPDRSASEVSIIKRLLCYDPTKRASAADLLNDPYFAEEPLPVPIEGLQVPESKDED
How it was run: as §1

[9] = system: LOC_OS07G06570-cb004
How it was run: as §1

[10] = system: LOC_OS07G07230-cb001
How it was run: as §1

Row | SMILES | thermal shift delta Tm [1] [°C] | thermal shift delta Tm [2] [°C] | thermal shift delta Tm [3] [°C] | thermal shift delta Tm [4] [°C] | thermal shift delta Tm [5] [°C] | thermal shift delta Tm [6] [°C] | thermal shift delta Tm [7] [°C] | thermal shift delta Tm [8] [°C] | thermal shift delta Tm [9] [°C] | thermal shift delta Tm [10] [°C]
1 | O=C(NC[C@H](O)CO)c1ccncc1Nc1ccc(I)cc1F | 0.16 | 0.04 | -2.59 | -0.04 | 0.65 | 0.08 | -0.12 | 0.62 | 0.95 | 0.62
2 | O=C1NC(=O)C(=Cc2ccc(-c3ccc(F)cc3)o2)S1 (stereo in doubt) | 0.48 | 1.37 | -3.64 | 0.89 | 0.73 | 1.06 | 0.12 | 0.65 | 0.53 | 0.04
3 | COc1c(C)c(C(=O)c2ccc(N)c(C(=O)O)c2)n2ccccc12 | 0.19 | 0.78 | -2.73 | 0.86 | 0.51 | 0.58 | -0.18 | 0.47 | 1.2 | 0.36
4 | O=c1nc(N2CCOCC2)oc2c(-c3cccc4c3sc3ccccc34)cccc12 | -0.05 | 1.07 | 1.26 | -0.27 | -0.09 | -0.65 | -1.74 | 0.33 | 0.14 | 0.66
5 | N#Cc1ccc(-c2c(-c3ncn[nH]3)sc(N3CCOCC3)c2C#N)c(F)c1 | 0.27 | -0.29 | -1.35 | 0.33 | 0.65 | 0.57 | -0.08 | 0.61 | 1.08 | 0.24
6 | O=C(NCc1ccccc1)c1csc(Nc2ccncn2)n1 [Thiazovivin] | 0.16 | 2.6 | -1.42 | 0.2 | 0.36 | 1.22 | 0.41 | 0.56 | 0.66 | -0.04
7 | C[C@H](NC(=O)/C(C#N)=C/c1cccc(Br)n1)c1ccccc1 | -1.13 | -0.94 | -17.3 | -0.45 | 0.31 | -0.67 | -1.56 | 0.13 | 0.17 | -0.47
8 | Oc1cccc(-c2nc(N3CCOCC3)c3oc4ncccc4c3n2)c1 | -0.25 | 0.47 | 1.57 | 0.51 | 0.49 | 0.69 | 0.07 | 0.82 | 1.15 | 0.33
9 | O=C(Nc1cnn2ccc(N3CCC[C@@H]3c3cc(F)ccc3F)nc12)N1CC[C@H](O)C1 [Larotrectinib (LOXO-101) sulfate] | -0.61 | 5.23 | 0.04 | 0.01 | 0.53 | 0.03 | 2.16 | 0.35 | 0.63 | 0.56
10 | CC(=O)O/N=C1/C(c2c(O)[nH]c3cc(Br)ccc23)=Nc2ccccc21 [BIO-acetoxime] | 0.24 | 7.48 | 4.45 | -0.58 | 1.03 | -0.53 | 2.52 | -0.05 | 0 | 0.92
11 | C[C@@H]1COC(Nc2ccc3ncnc(Nc4ccc(OCc5nccs5)c(Cl)c4)c3c2)=N1 [Varlitinib] | 1.38 | 3.96 | -3.4 | 0.54 | 0.94 | 0.53 | 1.46 | 0.8 | 0.43 | 0.26
12 | COc1cc2nccc(Oc3ccc(NC(=O)C4(C(=O)Nc5ccc(F)cc5)CC4)cc3)c2cc1OC [Cabozantinib malate (XL184)] | 0.66 | 10.2 | -1.18 | 1.86 | 0.41 | 0.69 | 1.53 | 0.93 | 1.5 | -0.02
13 | CC(=O)Nc1nc(C)c(-c2ccc(Cl)c(S(=O)(=O)NCCO)c2)s1 | 0.23 | 4.94 | 0.69 | 0.59 | 0.4 | 0.87 | 0.63 | 0.43 | 0.81 | -0.01
14 | Nc1nc(Nc2ccc(S(N)(=O)=O)cc2)nn1C(=O)c1c(F)cccc1F | 1.19 | 12.5 | 8.94 | 0.98 | 1.95 | 0.82 | 8.67 | -0.12 | 1.81 | 0.21
15 | Cn1cc(-c2cnn3c(N)c(Br)c([C@@H]4CCCNC4)nc23)cn1 | 0.1 | 6.22 | 4.78 | 0.02 | 0.27 | 0.29 | 7.12 | 0.34 | 0.75 | 0.55
16 | Cc1c[nH]c(/C=C2\C(=O)Nc3ccccc32)c1CCC(=O)O | 0.5 | 6.66 | 7.29 | 0.67 | 2.14 | 0.11 | 9.94 | 0.18 | 0.84 | 0.79
17 | COc1ccc(C(=O)Nc2sc3c(c2C(N)=O)CCCC3)cc1OC | 0.24 | 5.8 | -1.08 | 0.65 | 0.5 | 0.59 | 5.12 | 0.46 | 1.73 | 0.5
18 | COc1cc(Nc2ncc(F)c(Nc3ccc4c(n3)N(COP(=O)(O)O)C(=O)C(C)(C)O4)n2)cc(OC)c1OC [R788 (Fostamatinib) Disodium] | 0.34 | 7.08 | 6.19 | 0.86 | 1.5 | 0.56 | 6.28 | 0.9 | 1.71 | 0.59
19 | CCCNC(=O)Nc1ccc(Oc2ncnc3cc(OC)c(OC)cc23)cc1Cl | 0.94 | 5.45 | -1.66 | -0.19 | 0.49 | 0.07 | 1.43 | 0.78 | 0.73 | 0.03
20 | CNC(=O)c1ccc(Nc2ncc(C(F)(F)F)c(NCc3nccnc3N(C)S(C)(=O)=O)n2)cc1 | 2.75 | 10.8 | 9.21 | 6.38 | 4.15 | 0.69 | 5.49 | 0.27 | 0.66 | 0.51

Source: the supplement of paper PMC9694430
